# Compounds with a hit are over-represented: about 19% of the library has one in this group of screens.
# SW480 rereplic: inducers of DNA re-replication in SW480 colon cancer cells | SW480 DNA re-replication, Hoechst DNA content imaging, 48 h | Potency, µM (doses to about 46.1 µM), without a hit: at the highest dose re-replication activation, usual class: activators | 1.8% of 340,000 active | AID 624297; further: potency means the concentration at half of the fitted maximal effect; % of control where 0% means no effect; nearly all actives have a fitted effect of over 55% in size
#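 Cells (250 per well) received 23 nL compound or DMSO by pin tool and were kept 48 hr at 37 C, 5% CO2. Nuclei were then stained with Hoechst for 40 min and scanned for DNA content.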
# TDP1 cell CPT: DT40-hTDP1 cell growth loss with CPT; chicken DT40 Tdp1-/-;hTDP1 cells + 20 nM CPT, ATP luminescence, 48 h; AID 686979; Potency, µM (top dose mostly 46.2 µM), for the others: at the highest dose activity change, negative = growth inhibition, actives largely listed as inhibitors; 12% of 420,000 active; further: potency means the concentration at half of the fitted maximal effect; on the % scale 0 is the no-effect control and ±100 the full control effect; nearly all actives have a fitted effect of over 55% in size
#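 Chicken DT40 Tdp1-/- cells complemented with human TDP1, 400 cells/well, exposed to compounds plus 20 nM camptothecin for at least 48 h at 37 C; viability read as ATP content by CellTiter-Glo luminescence.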
# TDP1 cell noCPT: qHTS for Inhibitors of human tyrosyl-DNA phosphodiesterase 1 (TDP1): qHTS in cells in absence of CPT; DT40 Tdp1-/- hTDP1 cells, no CPT, ATP luminescence, 48 h; Potency, µM (top dose mostly 46.2 µM), inactives show at the top dose activity change, negative = growth inhibition, hits mostly inhibitors; 15% of 420,000 active; further: potency means the concentration at half of the fitted maximal effect; on the % scale 0 is the no-effect control and ±100 the full control effect; nearly all actives have a fitted effect of over 55% in size
#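 Growth kinetics read by CellTiter-Glo luminescence after ≥48 hr at 37 °C. Cells: DT40 Tdp1-/- stably carrying human TDP1, 400 per well, compound exposure in the absence of CPT (DMSO vehicle).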
# Chronic BCR inh: inhibitors of chronic active B-cell receptor signaling | ABC-DLBCL IkBa-CBG/CBR reporter, luminescence ratio, 4 h | Potency, µM (highest dose often 46.1 µM), for inactives: at the top dose activity change, negative = inhibition, most hits filed as inhibitors | 0.05% of 340,000 active | AID 493014; active means well fitted inhibition curve with a large enough effect in the signal ratio, with a control signal flat, not every such curve was filed as active; inconclusive means small, poorly fitted or top-dose-only effect, or effect the other way, or a change in a side signal; the % refers to the signal ratio;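 further: potency means the concentration at half of the fitted maximal effect; plate controls were basal doxycycline-induced cells for no effect and cells given 10 µM MG132 for full effect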
#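 TMD8 human ABC-DLBCL cells with doxycycline-inducible IκBα–green luciferase fusion and unfused red luciferase, in 0.5% FBS medium; compounds up to 46 uM, 4 h at 37C. Green/red luminescence ratio, filter-overlap corrected, fitted to concentration-response curves.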
# MCF10A rerep: inducers of DNA re-replication in MCF 10A breast cells. MCF 10A DNA re-replication, Hoechst nuclear intensity, 48 h. Potency, µM (titrated, usually from 46.1 µM), for the others: top-dose activity, positive = re-replication, usual class: activators. 2.9% of 350,000 active. AID 624296; further: potency means the concentration at half of the fitted maximal effect; % of control where 0% means no effect; nearly all actives have a fitted effect of over 50% in size
# IL-1B inflam inh: inflammasome signaling inhibition, IL-1 beta readout | THP-1 LPS/ATP IL-1B secretion, AlphaLISA, 16 h; stronger effect = lower value | activity change, % at 57.5 µM | 4.7% of 360,000 active | AID 743279; in the data active means activity change below about -50%; inconclusive means mostly about -30% to -49%; further: on the % scale 0 is the no-effect control and ±100 the full control effect
#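 THP-1 cells pretreated 1 hr with compounds (up to 57.5 uM final), then stimulated with LPS (250 ng/mL final) plus ATP (1.25 mM final); secreted IL-1B measured by AlphaLISA after 16 hr, decreased signal indicating inhibition.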
# * marks the source's active call; other numbers are inactive results; ? = inconclusive; . = no result shown; [ ] = dose if it differs, or a comment. Unless noted, the call rests on the fitted dose curve; in most records, active means well fitted curve in the direction sought with a large enough effect; inconclusive means small, poorly fitted or top-dose-only effect, or another doubt; inactive means no such curve, though single readings can be large; an effect the other way counts as inactive or inconclusive.
SMILES,SW480 rereplic,TDP1 cell CPT,TDP1 cell noCPT,Chronic BCR inh,MCF10A rerep,IL-1B inflam inh
COc1ccccc1N=NNc1ccc(S(=O)(=O)NC(C)=O)cc1,.,?,?,.,.,48
O=C(O)C1=C[C@H](c2ccc(C(F)(F)F)cc2)C[C@H](OCc2ccc(CO)cc2)O1,4%,-8%,-7%,15%,-2%,6
CC(C)OC(=O)c1ccc(NC(=O)CSc2nc3ncccc3[nH]2)cc1,?,8.2µM*,13µM*,-5%,?,?
CN(Cc1ccccc1F)C(=O)c1ccc(Oc2ccccc2)cc1,-13%,?,5%,-1%,2%,-6
COc1ccc2[nH]cc(CCNc3ccnc(-c4ccc(C(=O)N(C)C)cc4)n3)c2c1,.,12µM*,12µM*,.,.,.
Cc1cc(C)n(C2CC(=O)N(c3cccc(Cl)c3)C2=O)n1 (configuration not stated),1%,15µM*,?,8%,-7%,7
O=C(O)[C@@H]1CSCN1,0%,-2%,-7%,.,2%,.
Cc1ccc(NC(=O)CN(C)S(=O)(=O)c2cccc3cccnc23)cc1,-9%,-3%,?,9%,19%,-11
COC(=O)c1cccc(NC(=S)NCCC2=CCCCC2)c1,0%[9.22 µM],12µM*,10µM*,?,4%,23
O=C(COC(=O)c1ccc(S(=O)(=O)N2CCCCC2)cc1)Nc1ccccc1Cl,-2%,-1%,-2%,-1%,?,1
O=C(Cc1ccccc1[N+](=O)[O-])NCc1ccco1,-4%,6%,1%,1%,2%,19
COCOCCn1cc(CN2CCS(=O)(=O)N(Cc3ccc(-c4ccc(Cl)c(Cl)c4)cc3)C(C)C2=O)nn1 (configuration not stated),.,4.1µM*,4.1µM*,.,.,-16
CCOc1cccc2sc(=NC(=O)CCS(=O)(=O)c3ccc(F)cc3)n(C)c12,2%,?,16µM*,?,20%,-24
COCCCNC(=O)c1c(N)n(/N=C/c2cccnc2)c2nc3ccccc3nc12,?,?,6.5µM*,?,?,?
CCCNc1nc(C)nc2c1cnn2CCc1ccccc1,-4%,-11%,-16%,?,-5%,-11
CC[C@H](C)/C=C(C)/C=C/C1=CC2=CC(=O)[C@]3(C)OC(=O)[C@@H](C(C)=O)[C@@H]3C2=CO1,-4%,2.1µM*,-76%,-4%,?,10
O=C(O)c1cc([N+](=O)[O-])ccc1NCc1ccccc1,-12%,6%,-21%,?,9%,-70*
CCN1C(=O)C(CC(=O)Nc2ccc(OC)cc2)N(CCCN2CCN(c3ccc(F)cc3)CC2)C1=S (configuration not stated),5%,23µM*,13µM*,2%,?,-13
CC1CCCC1/C(=N/O)c1ccccc1 (configuration not stated),-9%,-26%,-6%,-2%,1%,8
COc1ccc(C(=O)NCC(c2cccnc2)N2CCN(c3ccccc3OC)CC2)cc1OC (configuration not stated),1%,21µM*,?,-2%,1%,11
O=C(c1ccc(Cl)c(NC2=NC3CS(=O)(=O)CC3S2)c1)N1CCN(c2ccc(F)cc2)CC1 (configuration not stated),-1%,-27%,3%,-11%,0%,0
Cc1ccc(S(=O)(=O)N2CCC(C(=O)Nc3nnc(C)s3)CC2)cc1,-8%,-18%,-7%,-13%,-6%,-4
Cc1ccc(C2CC(c3cccc(Br)c3)Nc3nnnn32)cc1 (configuration not stated),1%,-26%,-19%,?,23%,-7
COc1ccccc1NC(=O)C1=C(C)Nc2nc(SCc3cc(C)ccc3C)nn2C1c1ccccc1 (configuration not stated),.,12µM*,-79%,?,.,.
CCN(Cc1ccccc1)C(=O)C1CCC(CNS(=O)(=O)c2ccc3c(c2)CCCC(=O)N3)CC1 (configuration not stated),.,?,16µM*,.,.,.
SMILES,SW480 rereplic,TDP1 cell CPT,TDP1 cell noCPT,Chronic BCR inh,MCF10A rerep,IL-1B inflam inh
Cn1c(N2CCN(S(=O)(=O)c3ccc(Cl)cc3)CC2)nc2ccccc21,-11%,?,?,9%,-2%,7
O=C1C(Cc2ccc(Br)cc2)SC(=Nc2ccccc2)N1c1ccccc1 (configuration not stated),?,-6%,-29%,?,?,0
Cc1cc(C)n2c(NC3CCCCC3)c(-c3ccc(F)cc3)nc2n1,.,?,?,.,.,22
Cc1ccc(Sc2c([N+](=O)[O-])ncn2C)cc1,6%,21µM*,?,-13%,?,-14
NC(=O)CCC(NC(=O)OCc1ccccc1)C(=O)OCC(=O)c1ccccc1 (configuration not stated),.,-22%,-19%,.,.,2
Cc1ccc(NC(=O)C(=O)NCC(c2cccnc2)N2CCN(Cc3ccccc3)CC2)cc1F (configuration not stated),.,7.3µM*,5.8µM*,.,.,.
O=C(CN1CCCCC1)Nc1ccc(S(=O)(=O)N2CCOCC2)cc1,0%,-3%,-11%,9%,1%,6
Cc1cc(C)c(C#N)c(SCC(=O)Nc2nnc(-c3ccccc3)s2)n1,1%,-24%,-13%,-21%,10µM*,32
Cc1ccc(S(=O)(=O)c2[nH]c(-c3ccccc3)nc2SCC(N)=O)cc1,.,4%,-2%,.,.,.
CCCCCCCCC(=O)N1C(C)CCC1C (configuration not stated),.,?,?,.,.,13
COc1cc(C(=O)NCC(c2ccco2)N2CCCC2)ccc1OCc1ccc(Cl)cc1Cl (configuration not stated),?,?,23µM*,.,18µM*,?
CCCOc1ccccc1OCC(=O)Nc1cccc(S(=O)(=O)NC2=NCCC2)c1,10%,?,15µM*,?,1%,-9
CCNC(=S)N1CCN(c2nc(CC)nc3sc4c(c23)CCCC4)CC1,-4%,?,?,?,?,-57*
O=C(Nc1ccccc1)C1=C[C@@H](c2ccccc2)C[C@@H](OCc2ccc(CO)cc2)O1,10%,?,-20%,?,29%,14
CC(=O)c1cc(-c2ccccc2)n(CC(=O)NCCc2ccc(C)cc2)c1C,.,15µM*,8.2µM*,?,.,.
COc1cccc(C(NC(C)=O)c2nc(-c3cccc(C#N)c3)cs2)c1 (configuration not stated),.,29µM*,?,.,.,-74*
CCSc1nsc(NC(=O)Nc2cccc(F)c2)n1,?,21µM*,4.1µM*,?,16µM*,-95*
